In PubChem BioAssay (NCATS) one finds Potency data, which are given here for 20 compounds.

Inconclusive results are not listed. Calls of active or inactive are those of the source. Calls follow the shape of the dose curve; as a rule, active = well fitted inhibition curve with a large enough effect; inconclusive = small, poorly fitted or top-dose-only effect; inactive = flat fitted curve, though single readings scatter.

Experiment in all cases: qHTS profiling for inhibitors of Plasmodium falciparum proliferation (AID 504749); also: nearly all actives have a fitted effect of over 60% in size
Settings in all cases: P. falciparum in erythrocytes, SYBR Green DNA, 72 h; series mostly up to 28.7 µM
For orientation: In qHTS, concentration-response curves come from the screen itself.

For one assay, the system named is CP335. Summed up: (§1)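 Quantitative HTS: compounds pinned into medium, infected erythrocytes added (0.3% parasitemia, 2.5% hematocrit), 72 h culture at 37 C under 5% CO2. Saponin/Triton lysis with SYBR Green I, overnight RT, then fluorescence read.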
The subject of another assay is DFO2036. An outline of the steps:
as §1

The subject of the next assay is Dd2. An outline of the steps:
as §1

The subject of the next assay is ECU. An outline of the steps:
as §1

The test system of a further assay is FAB9. Summed up: as §1
The test system of the next assay is HB3. Summed up: as §1
For the next assay, the system named is DIV14. Summed up: as §1
In the next assay the test system is DIV17. An outline of the steps:
as §1

For another assay, the system named is DIV30. An outline of the steps:
as §1

For another assay, the system named is GB4. Summed up: as §1
Potency is read from the fitted curve at half-maximal effect.

As to `COc1ccc(C(=O)c2ccccc2O)c(O)c1`, the Potency entry in the assay with CP335, in the assay with DFO2036, with Dd2, in the assay with ECU, in the assay with FAB9 and in the assay on HB3 was “inactive” throughout.

As to `CCOc1ccc(NC(C)=O)cc1`, the Potency result in the assay on DFO2036, in the assay with DIV14, with DIV17, in the assay on DIV30, in the assay on Dd2 and with ECU was “inactive” in each case. Besides, the Potency entry in the assay with FAB9, in the assay with GB4 and in the assay on HB3 was “inactive” in each case.

Regarding `Cc1cccc(C)c1NC(=O)CN1CCCCCC1`, the Potency result in the assay on CP335, in the assay on DFO2036, in the assay on DIV14, in the assay on Dd2, in the assay on ECU and in the assay on FAB9 was “inactive” in each case. Further, in the assay with HB3, the Potency entry is “inactive”.

In the case of `COc1cc([C@H]2Oc3cc([C@H]4Oc5cc(O)cc(O)c5C(=O)[C@@H]4O)ccc3O[C@@H]2CO)ccc1O`, the Potency entry with CP335, with DFO2036, in the assay with Dd2, with ECU, with FAB9 and with HB3 was “inactive” in each case. In the assay on DIV30, the Potency is 19 µM (active).

`CCCCNc1ccc(C(=O)OCCOCCOCCOCCOCCOCCOCCOCCOCCOC)cc1`: the Potency entry in the assay with CP335, with DFO2036, with DIV17, in the assay with DIV30, with Dd2 and in the assay on ECU was “inactive” throughout. The Potency result with FAB9, in the assay on GB4 and with HB3 was “inactive” each time.

Turning to `CCCCCCCCNC(C)C(O)c1ccc(SC(C)C)cc1` (stereo not given), the Potency with CP335 was 0.601 µM (active); in the assay with DIV14 it was 0.675 µM (active); in the assay with DIV17, 0.757 µM (active); in the assay with DIV30, 0.675 µM (active); in the assay on Dd2, 0.447 µM (active); in the assay with ECU it was 0.355 µM (active). The Potency is 1.41 µM (active) in the assay on FAB9, 0.536 µM (active) in the assay with GB4 and 0.891 µM (active) in the assay on HB3.

Regarding `CC(C)(C)NC[C@H](O)COc1cccc2c1CCCC2=O`, the Potency result with CP335, in the assay on DFO2036, in the assay with DIV17, with DIV30, with Dd2 and in the assay with ECU was “inactive” each time. In addition, the Potency entry with FAB9 and with HB3 was “inactive” in each case.

As for `Cc1cc(CC(=O)O)c(C)n1-c1ccc(Cl)cc1`, the Potency result in the assay with DFO2036, in the assay with FAB9 and with HB3 was “inactive” in each case. Moreover, the Potency in the assay with DIV17 was 16.9 µM (active).

With `CCOc1ccccc1OCCN[C@H](C)Cc1ccc(OC)c(S(N)(=O)=O)c1`, the Potency result in the assay with CP335, in the assay on DFO2036, in the assay on DIV14, with DIV30, with Dd2 and with ECU was “inactive” each time. Further, the Potency result in the assay with FAB9 and with HB3 was “inactive” each time.

For the compound `OCCOCCN1CCN(C2=Nc3ccccc3Sc3ccccc32)CC1`, the Potency result in the assay with CP335, in the assay on DFO2036, with DIV17, in the assay on DIV30, in the assay on ECU and in the assay on FAB9 was “inactive” each time. Further, the Potency entry in the assay on GB4 and in the assay on HB3 was “inactive” throughout.

As for `COc1ccc2c(c1)c1c3n2CCN(C)C3=NCC1`, the Potency result in the assay with CP335, with DFO2036, with DIV14, in the assay with DIV30, in the assay with Dd2 and in the assay on ECU was “inactive” in each case. The Potency result in the assay with FAB9, in the assay with GB4 and in the assay on HB3 was “inactive” throughout.

Turning to `CCNC(=O)/C=C/c1cccc(Br)c1`, the Potency entry with CP335, in the assay with DFO2036, with DIV17, in the assay with DIV30, in the assay on Dd2 and in the assay with ECU was “inactive” each time. Further, the Potency entry with FAB9, in the assay on GB4 and with HB3 was “inactive” throughout.

Consider `CCCc1ncc(C[n+]2ccccc2C)c(N)n1`, for which the Potency entry with DFO2036, in the assay with DIV14, with DIV17, with DIV30, with Dd2 and with ECU was “inactive” in each case. The Potency result with FAB9, with GB4 and in the assay on HB3 was “inactive” each time.

Regarding `CN1CCN(CCC(=O)N2c3ccccc3Sc3ccc(C(F)(F)F)cc32)CC1`, the Potency result with DFO2036, with FAB9 and in the assay on HB3 was “inactive” in each case. Moreover, the Potency with DIV14 and in the assay on DIV17 was 8.49 µM (active) in each case.

In the case of `COc1ccc(C(Cl)=C(c2ccc(OC)cc2)c2ccc(OC)cc2)cc1`, the Potency with DFO2036 is 17.8 µM (active); in the assay on ECU, 2.24 µM (active). The Potency result with DIV17, in the assay with DIV30 and with GB4 was “inactive” throughout.

As for `CN1CCC[C@@H]1CCO[C@](C)(c1ccccc1)c1ccc(Cl)cc1`, the Potency entry in the assay with DFO2036, with DIV30, in the assay with ECU, with FAB9 and in the assay on HB3 was “inactive” each time. Besides, the Potency with DIV17 is 6.75 µM (active).

On to `CN(C)C(=O)Nc1ccc(Cl)c(Cl)c1`, for which the Potency result in the assay with DFO2036, in the assay on ECU and in the assay on FAB9 was “inactive” in each case. For the same compound, the Potency with DIV14 is 3.01 µM (active); with DIV17, 4.78 µM (active).

As to `C=CCN1CCc2nc(N)sc2CC1`, the Potency entry in the assay with DFO2036, in the assay on DIV14, with DIV17, with DIV30, in the assay with Dd2 and in the assay on ECU was “inactive” in each case. Also, the Potency entry with FAB9, with GB4 and with HB3 was “inactive” throughout.

For the compound `N/C(=N\N=C\c1ccc(Cl)cc1)N/N=C/c1ccc(Cl)cc1`, the Potency in the assay on DFO2036 was 3.16 µM (active). In addition, the Potency entry with DIV14, with DIV17 and in the assay on DIV30 was “inactive” throughout.

`CCOC(=O)Nc1ccc2c(c1)N(C(=O)CCN1CCOCC1)c1ccccc1S2`: the Potency result with CP335, with DFO2036, with DIV14, in the assay with DIV30, in the assay on Dd2 and in the assay with ECU was “inactive” each time. In addition, the Potency entry in the assay on FAB9, in the assay with GB4 and with HB3 was “inactive” throughout.
